The text below walks through data of PubChem BioAssay AID759 (NMMLSC, 2007).

Screen size: about 190,000 compounds; about 270 (0.14%) were called active. About 2% were inconclusive and are not listed.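 How the source made its calls: active means GTP binding activity at least 20% away from the 100% baseline, either lowered as inhibitor or raised as activator; inconclusive means flagged as likely green fluorescent, judged across all proteins in the well; inactive means the rest.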 For the sample, actives were picked, then their nearest neighbours and some compounds at random.

This experiment deals with GTPase HRas (Homo sapiens) (UniProt P01112). Kind of experiment: modulators of GTP binding to HRas wildtype, primary screen, biochemical, bead-based flow cytometry, multiplex (AID 759).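 Further: 0% = unlabeled GTP competition control and 100% = no-compound control.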 The following applies: GST-Ras wt beads, Bodipy-FL-GTP binding, at 10 µM, actives lie on both sides. For orientation: A flow cytometer gives signals particle by particle.
GTPase HRas (Homo sapiens), sequence (P01112 whole entry, looked up): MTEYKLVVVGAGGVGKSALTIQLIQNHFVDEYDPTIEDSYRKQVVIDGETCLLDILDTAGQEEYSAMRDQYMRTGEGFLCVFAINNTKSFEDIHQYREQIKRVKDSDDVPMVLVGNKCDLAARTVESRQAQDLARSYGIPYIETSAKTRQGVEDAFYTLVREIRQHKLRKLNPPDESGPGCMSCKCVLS
On to `CCC(C)NC(=O)/C=C/c1ccc(S(=O)(=O)NCc2ccco2)cc1` (centres undefined), for which the GTP binding activity was 99% (inactive). Regarding `O=C(Nc1ccc(Br)cn1)c1ccc([N+](=O)[O-])o1`, the GTP binding activity is 98% (inactive). With `CC(=O)C1(C)N(O)C(C)(C)C(c2cccs2)=[N+]1[O-]` (centres undefined) the figure was 98% (inactive); with `COc1cccc(OC)c1C(=O)NC(=S)NCc1ccco1`, 95% (inactive). Consider `CCOC(=O)CN1CCC(c2ccccc2)CC1`, for which the GTP binding activity was 98% (inactive). In the case of `O=C(NC(=S)Nc1ccc(S(=O)(=O)N2CCOCC2)cc1)c1ccccc1[N+](=O)[O-]` it was 95% (inactive); in that of `COc1c(C)cc(C(=O)C2CCCN(S(=O)(=O)c3c(C)noc3C)C2)cc1C` (centres undefined), 96% (inactive).

For `O=C(CN(C(=O)c1csnn1)c1cccc(F)c1)NCc1ccc(F)cc1`, the GTP binding activity is 99% (inactive).

Regarding `C=CCN(CC=C)S(=O)(=O)c1ccc(C(=O)Nc2sc3c(c2C(N)=O)CCCCC3)cc1`, the GTP binding activity was 103% (inactive). With `O=C1CC(c2c(F)cccc2Cl)C(n2cncn2)C(O)=C1C1NCCc2ccccc21` (centres undefined) the figure was 94% (inactive); with `COc1ccc(S(=O)(=O)N2CCOCC2)cc1NC(=O)CSc1ncnc2ccccc12`, 93% (inactive); with `O=C1CN(C(=O)CN2C(=O)NC3(CCCCC3)C2=O)c2ccccc2N1`, 98% (inactive). With `CCOC(=O)c1ccc(Nc2cc(C)nc3nc(C)nn23)cc1` the figure was 98% (inactive); with `CC(=O)NC1C(OCc2ccccc2)OC(COC(C)=O)C(OC(C)=O)C1OC(C)=O` (centres undefined), 102% (inactive); with `C=C(C)C1CC=C(C)/C(=N/NC(=O)CCCNc2cccc(C)c2)C1` (centres undefined), 96% (inactive). With `Cc1cccc(C(=O)N2CCC(c3nc4ccccc4s3)CC2)c1` the figure was 95% (inactive); with `O=C(Nc1ccccc1F)c1ccccc1-c1ccc(C(F)(F)F)cc1`, 104% (inactive).

For `CCn1cc(-c2cc(C(=O)O)on2)c(C)n1`, the GTP binding activity was 95% (inactive). For `CCOC(=O)c1nc(Nc2ccc(C(=O)OC)cc2)c2ccccc2n1`, the GTP binding activity is 77% (active).

Turning to `O=C(Nc1ccc(N2CCOCC2)cc1)c1ccc2c(c1)OCO2`, the GTP binding activity is 99% (inactive). In the case of `COC(=O)c1nc(NC(=O)c2ccc(F)cc2)n[nH]1` it was 98% (inactive); in that of `COCCN(CCOC)S(=O)(=O)c1ccc(C(=O)Nc2nc3c(s2)CCc2ccccc2-3)cc1`, 104% (inactive); in that of `C=CCNC(=O)CC12CC3CC(C1)CC(CC(=O)NCC=C)(C3)C2`, 99% (inactive). With `Cc1ccc(CC(=O)Nc2cccc(C#N)c2)cc1` the figure was 98% (inactive); with `C/C=N/NC(=O)CCCC(=O)N/N=C/C`, 103% (inactive). In the case of `CCc1ccc(Nc2nnc(SCC(=O)c3ccc4c(c3)NC(=O)CO4)s2)cc1`, the GTP binding activity is 99% (inactive). For `CCOc1ccccc1/C=N/NC(=O)CNC(=O)COc1ccccc1`, the GTP binding activity is 97% (inactive).

For `CN1CCN(C(=O)N2c3ccccc3CCc3ccccc32)CC1`, the GTP binding activity is 102% (inactive).

Regarding `Cc1ccc(S(=O)(=O)N2CCN(C(=O)c3cccs3)CC2)cc1`, the GTP binding activity was 93% (inactive). On to `COc1ncnc2sc3c(c12)CCCC3`, for which the GTP binding activity was 103% (inactive). Take `C=CCn1c(COc2ccc(F)cc2)nnc1SCC(=O)Nc1cccc(S(N)(=O)=O)c1`: the GTP binding activity was 96% (inactive).

As for `Cc1cccc(-n2c(Cc3cc(=O)[nH]c(=O)[nH]3)nnc2SCC(=O)Nc2cccc(C(F)(F)F)c2)c1`, the GTP binding activity is 102% (inactive). In the case of `CNC(=O)C(=O)N/N=C/c1ccccn1` it was 95% (inactive); in that of `CC(=O)Nc1ccc(S(=O)(=O)Oc2ccc(/C=N/N=C3/NC(=O)C(CC(=O)O)S3)cc2)cc1` (centres undefined), 92% (inactive). With `COCCCNC(=S)N1CCCC(c2nc3cc(C)c(C)cc3[nH]2)C1` (centres undefined) the figure was 95% (inactive).

With `Cc1cc(C)nc(NNC2=CC(=O)CC(C)(C)C2)n1`, the GTP binding activity was 99% (inactive). With `CC/C(Cc1ccccc1)=N/NC(=O)CCn1nnc2ccccc21` the figure was 101% (inactive). In the case of `COc1ccc(N2CCN(CCCNC(=O)C3CCN(S(=O)(=O)N4CCOCC4)CC3)CC2)cc1` it was 96% (inactive); in that of `COc1cccc(C(=O)Nc2cccnc2)c1OC`, 98% (inactive); in that of `O=C(COc1ccccc1Cl)Nc1ccc(C(=O)c2ccc(C(=O)O)cc2)cc1`, 100% (inactive). In the case of `CCn1c(SCc2cc(=O)n3ccsc3n2)nc2ccccc21` it was 102% (inactive).

As for `CN1C(=O)/C(=N/OC(=O)c2ccccc2Br)c2ccccc21`, the GTP binding activity is 91% (inactive). Regarding `COc1ccc(/C=N/Nc2ncnc3sc4c(c23)CCCC4)cc1O`, the GTP binding activity is 71% (active). In the case of `O=C(/C=C\c1cn(-c2ccccc2)nc1-c1cccs1)N1CCOCC1` it was 103% (inactive).

As to `Cc1cccc(NC(=O)CSc2nc3[nH]ncc3c(=O)[nH]2)c1`, the GTP binding activity is 97% (inactive).

`O=C(NCc1nnc(SCC(=O)N2CCC(Cc3ccccc3)CC2)o1)c1ccco1`: the GTP binding activity was 98% (inactive). With `CCCN(CC(=O)Nc1ccc(C(N)=O)cc1)CC(=O)Nc1ccccc1C` the figure was 96% (inactive). In the case of `Cn1c(-c2ccc(F)cc2)cnc1SCC(=O)NNC(=O)Cc1ccccc1` it was 99% (inactive); in that of `COc1cc(/C=N/Nc2ccc(C)cc2)cc(Br)c1O`, 96% (inactive); in that of `CSc1nsc(SC)c1NC(=O)OC1CCCCC1`, 39% (active). With `O=S(=O)(Nc1ncccn1)c1ccc(NS(=O)(=O)c2cccc(Cl)c2Cl)cc1`, the GTP binding activity was 96% (inactive).

For `O=C(COC(=O)c1cnc(Cl)c(Cl)c1)NCc1ccco1`, the GTP binding activity is 97% (inactive). Turning to `COc1ccc(NC(=O)c2c(SC)nsc2SC)cc1`, the GTP binding activity was 101% (inactive).

Turning to `CCOC(=O)c1sc(NC(=O)c2cc(S(=O)(=O)N3CCOCC3)ccc2C)nc1C`, the GTP binding activity was 100% (inactive). In the case of `O=S(=O)(NCc1ccccc1)c1ccc(S(=O)(=O)N2CCCC2)cc1` it was 101% (inactive); in that of `COc1cc(C(=O)N[C@@H](C)C(=O)NCc2ccco2)cc(OC)c1OC`, 98% (inactive); in that of `Cc1noc(C)c1COc1cccc(C(=O)Nc2cccnc2)c1`, 97% (inactive). `Cc1ccc(Nc2c(F)c(F)c(F)c(F)c2C(=O)O)c(C)c1`: the GTP binding activity is 124% [activator] (active). In the case of `Cc1ccc(CN(Cc2cccnc2)C(=S)Nc2cccc(Cl)c2C)cc1` it was 95% (inactive). Turning to `COc1cccc(NCCC(=O)c2cccc([N+](=O)[O-])c2)c1`, the GTP binding activity is 97% (inactive). As to `Cc1ccc(NC(=S)NC(=O)c2ccc(-c3ccccc3)cc2)c(C)c1`, the GTP binding activity was 100% (inactive). With `CCc1nnc(NC(=O)CSc2nc(SC)ns2)s1` the figure was 99% (inactive). With `CCC(C)NC(=O)Cn1nc(C(F)(F)F)c2c1CCC2` (centres undefined) the figure was 100% (inactive). With `CNC(=S)NNC(=O)c1cccn(Cc2ccccc2)c1=O` the figure was 97% (inactive); with `Cc1ccc(NC(=O)CSc2nc(CSc3ccc(C)cc3)cc(=O)[nH]2)cc1`, 95% (inactive); with `CC(C)N(C)C(=O)CCc1nnc(CCc2c[nH]c3ccccc23)o1`, 93% (inactive). As to `C=CCN(CC=C)S(=O)(=O)c1ccc(C(=O)Nc2nc3c(s2)CCc2ccccc2-3)cc1`, the GTP binding activity was 32% (active). With `CCC(=O)OCCNc1nc(-c2ccccc2)nc2ccccc12` the figure was 98% (inactive); with `O=C(Nc1ccc(-c2ccc3nncn3n2)cc1)C1CCCCC1`, 99% (inactive). With `Cc1ccc(CSc2nc3[nH]ncc3c(=O)[nH]2)cc1` the figure was 78% (active); with `Cc1cccc(C)c1N1CCN(S(=O)(=O)N2CCCCC2)CC1`, 96% (inactive).

For `O=C(O)c1ccc2c3c(cccc13)C(=O)N(OS(=O)(=O)c1ccccc1)C2=O`, the GTP binding activity was 84% (inactive). In the case of `COC(=O)C1=C(C)NC(=O)/C1=C/c1ccc(CNS(=O)(=O)c2ccc(C)cc2)o1` it was 97% (inactive); in that of `Nc1ncnc(Nc2cccc(Cl)c2Cl)n1`, 97% (inactive).

For `O=C(CC1C(=O)NCCN1CC(c1ccccc1)c1ccccc1)NCCc1cn[nH]c1` (centres undefined), the GTP binding activity is 99% (inactive). With `COC(=O)c1ccc(/C=N/OCC(=O)Nc2cc(F)ccc2F)cc1` the figure was 95% (inactive). In the case of `CCSc1sc(CC)cc1C=O` it was 97% (inactive); in that of `NC(=O)COc1ccc(C23CC4CC(CC(C4)C2)C3)cc1`, 95% (inactive); in that of `Cc1cc(OC(=O)c2ccccc2)c([N+](=O)[O-])c(=O)[nH]1`, 101% (inactive). As for `COC(=O)c1cccnc1NC(=S)NC(C)C`, the GTP binding activity is 95% (inactive). With `Oc1cccc2ccc(/C=C/c3ccc(Br)s3)nc12`, the GTP binding activity is 100% (inactive). In the case of `O=C(CCN1C(=O)c2ccncc2C1=O)Nc1cc(F)ccc1F` it was 92% (inactive).

For the compound `O=C(O)CCCCCNc1ncnc2ccc(Br)cc12`, the GTP binding activity is 97% (inactive). In the case of `COc1ccc(S(=O)(=O)N2CCOCC2)cc1C(=O)Nc1nc2ccccc2s1` it was 75% (active); in that of `Cc1ccc2c(Cl)c(C(=O)Nc3nn[nH]n3)sc2c1`, 100% (inactive); in that of `Cc1cc(C)cc(NC(=O)N2CCCCCCC2)c1`, 100% (inactive). In the case of `CSc1ncccc1C(=O)NC1CCCCCC1` it was 98% (inactive); in that of `CCOc1ccc(NS(=O)(=O)c2cc(C)c(C)cc2C)cc1`, 98% (inactive); in that of `O=C1CCC/C(=N\NC(=O)NC2CCCCC2)C1`, 97% (inactive). For `COc1ccc(OCC(=O)NNC(=O)c2cccc(C)c2)cc1`, the GTP binding activity was 97% (inactive). Regarding `O=C(COC(=O)c1cnccn1)Nc1cccc2ccccc12`, the GTP binding activity is 96% (inactive).

As to `O=C(O)CC1S/C(=N\N=C/c2ccccc2O)N(c2ccc(O)cc2)C1=O` (centres undefined), the GTP binding activity was 97% (inactive). With `Cc1nc(CN2CCN(C(=O)CCc3nnc(Cc4c[nH]c5ccccc45)o3)CC2)cs1` the figure was 95% (inactive); with `NNC(=O)c1cnn(-c2ccccc2)c1C(F)(F)F`, 98% (inactive); with `O=C(CC12CC3CC(CC(C3)C1)C2)NCc1ccco1`, 96% (inactive). With `Cc1ccc(NC(=S)N(CCN(C)C)Cc2cccs2)cc1C` the figure was 93% (inactive); with `O=C(NCc1ccncc1)C(=O)NCc1ccco1`, 97% (inactive); with `Cc1nn(CC#N)c(=O)n1N(C)c1ncc(C(F)(F)F)cc1Cl`, 99% (inactive). With `O=C(Nc1cccc(Cl)c1)c1cc([N+](=O)[O-])ccc1N1CCN(CCO)CC1` the figure was 97% (inactive).
